# The campaign covered roughly 300,000 compounds. About 1,500 (0.5%) were called active. The sample as a whole holds a higher share of actives than the screen did. A number with no mark means an inactive call.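 How the source made its calls: active means inhibition above the mean of all tested compounds plus 3 SD, set per screening campaign (cut at about 17% in these data); inactive means the rest.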
# System: cathepsin L1 (Fasciola hepatica)
# Assay: CTSL1 protease inhibition, fluke enzyme – biochemical, QFRET, fluorogenic peptide substrate, counter-screen for PFM18AAP inhibitor project, primary screen (AID 1906);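 further: 0% = plate median of test compound wells and 100% = 1 µM Z-Phe-Ala-diazomethylketone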
# Details: recombinant F. hepatica cathepsin L1, Z-Leu-Arg-MCA fluorescence; at 5.96 µM; stronger effect = higher value
row,SMILES,inhibition
1,COC(=O)C(C)N(C#N)c1nc(C)nc(C)n1 (configuration not stated),1.79%
2,CCOC(=O)Nc1sc(C(=O)N(C)C)c(C)c1C(=O)OCC,3.33%
3,CC(=O)Nc1ccc(CN2CCN(Cc3ccc(F)c(F)c3)C(CCO)C2)cc1 (configuration not stated),-1.18%
4,COC(=O)c1ccc(NC(=O)CSc2nnc(Cc3cccn3C)n2-c2ccc(F)cc2)cc1,6.5%
5,CCCc1nnc(SCC(=O)Nc2ccc(C(=O)OCC)cc2)o1,22.8% (active)
6,O=C(CCl)NNc1cccc(Cl)n1,87.5% (active)
7,O=C(Cc1ccccc1)n1nc(-c2ccccc2)nc1NCc1ccco1,51.2% (active)
8,CNC(=O)c1c(NC(NC(=O)c2ccco2)C(=O)c2ccc(Cl)cc2)sc2c1CCCC2 (configuration not stated),1.81%
9,O=C(c1ccc(-c2ccccc2)cc1)C1CCCN(C(=O)c2cncs2)C1 (configuration not stated),0.67%
10,CCc1noc(C)c1C(=O)NNC(=O)c1ccc(F)cc1,18.8% (active)
11,CCOc1cc(C)ccc1OCc1nnc(SCC(=O)Nc2cccc(C(=O)O)c2)n1-c1ccccc1,-6.39%
12,CC(=O)c1ccc(NC(=O)Cn2c(=O)oc3ccccc32)cc1,5.59%
13,O=C1CC2(CCN(C(=O)COc3ccc(F)cc3)CC2)Oc2ccccc21,-0.88%
14,COc1ccccc1C(=O)Nc1ccc(OCc2nnc3c4ccccc4c(C)nn23)cc1,-0.1%
15,Cc1nn(CC(=O)NC2CCCCC2)c(=O)c2cccn12,-0.36%
16,COc1ccc(Cl)cc1C(=O)NCC#N,21% (active)
17,Cc1ccc(S(=O)(=O)CC(=O)Nc2sc(C)c(C)c2C(N)=O)cc1,17.8% (active)
18,Cc1c(C(=O)OC(C)C)sc(NC(=O)c2cccnc2)c1C#N,2.51%
19,C=CCSc1nsc(NC(=O)Nc2cccc(C(C)=O)c2)n1,3.26%
20,Cc1ccc2sc(N(CCN(C)C)C(=O)/C=C/c3cccs3)nc2c1C,0.9%
21,C/C(CCC(=O)OC[C@H]1O[C@H](C#Cc2ccccc2)C=C[C@@H]1Oc1ccc(C)cc1)=N\OC[C@@H](O)[C@H]1O[C@@H]2OC(C)(C)O[C@@H]2[C@H]1O,-0.48%
22,O=C(Nc1cc2c3c(c1)CC(=O)N3CCC2)c1ccccc1F,-1.43%
23,Cn1cc(S(=O)(=O)Nc2ccc(Cl)cc2Cl)c(=O)n(C)c1=O,-0.98%

row,SMILES,inhibition
1,Cc1ccc(/C=C/C(=O)Nc2ccc([N+](=O)[O-])c(NC(=O)/C=C/c3ccc(C)o3)c2)o1,7.56%
2,Cc1cc(C)c(C#N)c(SCc2ccccc2C(=O)O)n1,-2.52%
3,CCCCC(O)(CCCC)C(=O)NN(C(=O)CCl)c1ccccc1,18.1% (active)
4,CC(C)CN(CC(C)C)CC(O)CN(c1ccccc1)S(=O)(=O)c1ccccc1[N+](=O)[O-] (configuration not stated),4.97%
5,COc1cccc2sc(N(CCCN(C)C)C(=O)CCS(=O)(=O)c3ccccc3)nc12,52.7% (active)
6,O=C(O)CSCC(=O)Nc1cccc(C(F)(F)F)c1,16.9% (active)
7,C[C@H](NC(=O)OC(C)(C)C)c1nnc(SCC(=O)Nc2ccc(Br)cc2)o1,9.5%
8,CN(C)C(CNC(=O)c1cccc(S(=O)(=O)Nc2ccc(Br)cc2)c1)c1ccco1 (configuration not stated),-0.56%
9,Cc1ccccc1-c1ccc(Nc2ccc(C(=O)N3CCOCC3)cc2)nn1,0.35%
10,CCOC(=O)/C(=C\c1ccc([N+](=O)[O-])cc1)C(=O)c1cc(C(C)=O)c(Nc2ccccc2)s1,-2.81%
11,CC(Sc1nc2cc(Cl)ccc2s1)C(=O)Nc1ccc2c(c1)OCO2 (configuration not stated),-3.27%
12,COc1ccc(COC(=O)NC(C(=O)O)c2ccccc2)cc1 (configuration not stated),0.08%
13,Cc1ccccc1NC(=O)c1ccc(COc2ccc3c(C)cc(=O)oc3c2)cc1,1.96%
14,CCOC(=O)NC(=O)CSc1nnc(SCCC(=O)O)s1,-3.27%
15,COc1ccc(CNC(=O)C(Cc2ccccc2)n2cccc2)cc1 (configuration not stated),2.08%
16,CCSc1nc2c(c(=O)[nH]1)C(c1cccnc1)C(C(=O)OC(C)C)=C(C)N2 (configuration not stated),4.8%
17,O=c1c([N+](=O)[O-])cccn1Cc1ccc(F)cc1Cl,-4.32%
18,O=C(Nc1cccc2cccnc12)c1cccc(Cl)c1,5.74%
19,C/C(=N\NC(=O)c1cccnc1)c1ccc(-c2ccccc2)cc1,2.6%
20,O=C(NCc1cccc(Cl)c1)C1CCN(c2nnc(N3CCCC3=O)s2)CC1,-5.47%
21,CCN(CC)C(=O)CSc1nc2ccccc2o1,-2.89%
22,O=C(Cc1ccccc1)Nc1cccc(NC(=O)c2ccccc2)c1,-2.42%
23,COC(=O)c1scc(S(=O)(=O)C(C)(C)C)c1-n1cccc1,-3.59%

row,SMILES,inhibition
1,CCOC(=O)c1sc(NC(=O)CCN2CCOCC2)c(C(=O)OCC)c1C,4.35%
2,C/C=C(\C)C(=O)NCCN1C2=NC[C@H](Cc3ccc(O)cc3)N2C[C@@H]1Cc1ccc(OC)cc1,-2.36%
3,Cc1cc(C)c(NC(=O)CN2CCOCCOCCOCCOCC2)c(C)c1,2.85%
4,CC(C)C(=O)Nc1c(O)c2ccccc2[nH]c1=O,-1.29%
5,CCc1ccccc1NC(=O)CSc1nnc(-c2ccncc2)o1,-3.59%
6,Cc1cnc(C(=O)Oc2cccc(Cl)c2Cl)cn1,-0.8%
7,Cn1nccc1NC(=O)Nc1ccc(OC(F)(F)F)cc1,19.4% (active)
8,CCOC(=O)C1=C(c2ccc(OC)cc2)C(=O)c2ccccc2C1=O,28.8% (active)
9,Cc1ccc(Nc2c(F)c(F)c(F)c(F)c2C(=O)O)c(C)c1,-4.87%
10,COc1ccc(CCNC(=O)CN2C(=O)CCSc3ccccc32)c(OC)c1,-0.1%
11,Cc1cccc(NC(=O)CCN2CC(C)CC(C)C2)c1 (configuration not stated),-3.49%
12,CCC(C)N1CC(=O)N2Cc3[nH]c4ccccc4c3C[C@H]2C1=O (some centres not stated),5.23%
13,O=C1c2ccccc2-c2ncnc3c(N4CCOCC4)cc(N4CCOCC4)c1c23,3.65%
14,Cc1cccc(-n2c(SCC(=O)Nc3cccc(S(=O)(=O)NC4=NCCCCC4)c3)nc3ccccc3c2=O)c1C,0.48%
15,O=C(Nc1nnc(SCc2c(Cl)cccc2Cl)s1)C1CCCO1 (configuration not stated),4.51%
16,CCc1c(C)nc(SCC(=O)NC2CCCC2)[nH]c1=O,0.66%
17,Cc1cc2cc3c(N)[nH]nc3nc2cc1C,0.69%
18,Cc1oc2c(c1C(=O)N1CCOCC1)C(=O)c1ccccc1C2=O,18.4% (active)
19,Nc1c(Cl)cc(-c2csc(N3CCCC3c3nc4cc(Cl)c(Cl)cc4n3CCOCCO)n2)cc1Cl (configuration not stated),1.62%
20,COc1ccc(C(=O)NC(=S)N2CCNC(=O)C2CC(=O)OC(C)C)cc1 (configuration not stated),-3.41%
21,CN(c1ccccc1)S(=O)(=O)c1ccc2[nH]c(=O)[nH]c2c1,-6.38%
22,Cc1ccc(Cl)c(NC(=O)CN2CCN(C=O)CC2)c1,-5.16%
23,COc1ccccc1C(=O)NC(CCSC)C(=O)NNC(=O)c1ccccc1C (configuration not stated),7.41%

row,SMILES,inhibition
1,COc1ccc(CC(NC(C)=O)C(=O)N2CCN(C(=O)Nc3cccc(Cl)c3)CC2)cc1OC (configuration not stated),-4.54%
2,CCc1ccccc1NC(=O)CSc1nnc([C@@H](NC(=O)OC(C)(C)C)C(C)CC)o1 (some centres not stated),36.5% (active)
3,CCCCCNC(=O)C1c2ccccc2Oc2ccccc21,-9%
4,CCN(C(=O)CN1CCN(Cc2ccccc2)CC1)c1c(N)n(Cc2ccccc2)c(=O)[nH]c1=O,-1.57%
5,CCCNC(=O)C(=O)Nc1cc2c3c(c1)CCC(=O)N3CCC2,57.1% (active)
6,O=C(O)CC1(CC(=O)Nc2cccc(C(F)(F)F)c2)CCCC1,-5.07%
7,Cc1cc(CNC(=O)C2CCC(=O)N(CCc3ccc(Cl)cc3)C2)no1 (configuration not stated),1.95%
8,COc1ccc(NC(=O)COC(=O)CNC(=O)C2CCCCC2)cc1,32.3% (active)
9,COc1cccc(OCc2nnc3n2N=C(c2ccccc2)C(CC(=O)O)S3)c1 (configuration not stated),-0.13%
10,Cc1onc(-c2ccccc2)c1C(=O)NNC(=S)NC(=O)c1ccc(F)cc1,6.16%
11,O=C(O)c1cccnc1NC1CCCC1,1.66%
12,Cc1ccc(C(C)C)c(OCCSc2nc3ccccc3n2CC(=O)O)c1,2.31%
13,COc1ccccc1C(CNC(=O)c1cccc(NS(=O)(=O)c2ccc(Br)cc2)c1)N(C)C (configuration not stated),4.17%
14,C/C(=N\NC(N)=S)c1cccnc1,35.1% (active)
15,COc1cc(OC)nc(NC(=O)CCl)n1,19.4% (active)
16,CC1CN/C(=C\C(=O)c2ccc(Br)cc2)C(=O)N1 (configuration not stated),0.61%
17,Cc1ccc(NC(=O)CSc2nnc(COc3ccccc3C)o2)cc1,2.58%
18,COc1ccc(NC(=O)NCCN2CCN(c3ccc(C)cc3)CC2)c(Cl)c1,2.74%
19,O=C1c2cccnc2C(=O)N1Cc1cccs1,0.86%
20,O=C(COc1ccc(S(=O)(=O)N2CCCCC2)cc1)NCc1ccccn1,-1.94%
21,O=C(NCc1ccco1)/C(=C/c1ccco1)NC(=O)c1ccccc1,8.99%
22,COc1cc(C2C(N3C(=O)c4ccccc4C3=O)C(=O)N2c2ccc(C)c(C)c2)cc(OC)c1OC (configuration not stated),3.07%
23,COc1ccc(C(C(=O)NC2CCCCC2)N(C(=O)CCl)c2ccccc2Cl)cc1 (configuration not stated),25.3% (active)

# From PubChem BioAssay AID1906 (The Scripps Research Institute Molecular Screening Center, 2009)
